Here are results for 18 compounds from ChEMBL document CHEMBL3988442, “University of Dundee, Small-Polar-MMV Screening Library” (2021).

Assay [1] deals with T1, Aspartate--tRNA(Asp/Asn) ligase (Mycobacterium tuberculosis (strain ATCC 25618 / H37Rv)) (UniProt P9WFW3).
T1 sequence (whole entry): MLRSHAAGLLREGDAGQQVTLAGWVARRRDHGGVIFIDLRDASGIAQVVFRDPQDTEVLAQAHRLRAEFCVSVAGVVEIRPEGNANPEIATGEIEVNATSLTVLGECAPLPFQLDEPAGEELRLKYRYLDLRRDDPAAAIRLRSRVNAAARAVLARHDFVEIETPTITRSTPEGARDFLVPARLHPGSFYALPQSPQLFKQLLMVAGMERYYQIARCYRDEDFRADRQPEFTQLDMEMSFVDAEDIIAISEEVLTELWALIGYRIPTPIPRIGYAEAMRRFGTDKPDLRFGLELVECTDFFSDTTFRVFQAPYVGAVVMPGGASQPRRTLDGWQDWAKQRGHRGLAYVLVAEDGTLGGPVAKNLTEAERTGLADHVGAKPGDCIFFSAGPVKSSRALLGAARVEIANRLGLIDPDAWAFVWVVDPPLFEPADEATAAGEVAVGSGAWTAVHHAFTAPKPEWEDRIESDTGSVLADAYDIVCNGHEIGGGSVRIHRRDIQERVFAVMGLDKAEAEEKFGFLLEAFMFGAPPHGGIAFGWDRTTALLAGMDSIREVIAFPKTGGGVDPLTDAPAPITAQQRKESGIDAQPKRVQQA
In words: Assay for Asp RNA synthetase-1 from Mycobacterium tuberculosis. Also noted: scale not given: direction of the effect not stated beside the values. Particulars: 30 µM. It is filed as functional.

The target of assay [2] is Shiga toxin 2 (Escherichia coli O157:H7) (UniProt P09385+P09386). The assay is described as follows: E. coli 0.157:H7 Shiga Toxin SOP - stx2 screening assay. It is filed as functional. Also noted: scale not given: direction of the effect not stated beside the values. The settings on record: 30 µM.

SMILES strings stand for the structures.

For `CC(C)c1ncc2c(n1)CN(Cc1nc(Cc3ccccc3)no1)CC2`, the Percent Effect in assay [1] was -4.05%; in assay [2], -0.282%.

For `Cc1cnn(CC2CCCN2c2nn3cc(C)nc3s2)c1` (stereo unspecified), the Percent Effect is -9.79% in assay [1] and -13.5% in assay [2].

Consider `CN(C)c1ccc(C(=O)NCC2(O)CCOCC2)cc1`, for which the results for the Percent Effect in assay [1] and in assay [2] were -2.13% and -12.5%, respectively.

Take `Cc1noc(C)c1CN(C)CCC(=O)N1CCc2sccc2C1`: the Percent Effect in assay [1] was 5.92%; in assay [2] it was -16%.

As to `NC(=O)CSCC(=O)N1CCc2cc(Cl)cc(Cl)c2C1`, the Percent Effect is 12.7% in assay [1] and -44.7% in assay [2].

In the case of `O=C(Nc1ccc(CCN2CCC(O)CC2)cc1)Nc1cccnc1`, the Percent Effect in assay [1] was -0.212%; in assay [2], -83.7%.

Consider `CC(NC(=O)NCC1(c2ccccc2)CCC1)c1nncn1C` (stereo unspecified), for which the Percent Effect was determined as 0.759% in assay [1] and 14.9% in assay [2].

Regarding `O=C(CCC1CCCC1)NCCn1nc(C2CCNC2)c2nccnc21` (stereo unspecified), the Percent Effect was 1.74% in assay [1] and -35.4% in assay [2].

As to `COc1ccc(C(N)c2cccc(S(C)(=O)=O)c2)cc1` (stereo unspecified), the Percent Effect in assay [1] was -2.54%; in assay [2], -7.65%.

Regarding `CN1CCC(c2cccc(Cc3ccc(F)cc3)n2)CC1`, the Percent Effect in assay [1] was -0.194%; in assay [2], -29.1%.

Consider `COc1cc(CNC(=O)C2CC(=O)N(C(C)C)C2)ccn1` (stereo unspecified), for which the Percent Effect in assay [1] is -1.66%; in assay [2], -62.3%.

In the case of `O=C(NCc1ccccc1CN1CCC(O)CC1)Nc1ccncc1`, the Percent Effect in assay [1] was -0.167%; in assay [2], -42%.

Regarding `Cn1cnnc1C1CCCN(C(=O)c2ccccc2Cl)C1` (stereo unspecified), the Percent Effect in assay [1] turned out to be 1.15%; in assay [2] it was 22.4%.

On to `C=C(C)COCCNC(=O)C1CCCN1C(C)=O` (stereo unspecified), for which the Percent Effect is -3.43% in assay [1] and -6.8% in assay [2].

Regarding `O=C(CN1CCCC(c2ccc(C(=O)O)cc2)C1)NC1CC1` (stereo unspecified), the Percent Effect is -1.07% in assay [1] and 6.8% in assay [2].

In the case of `CC(C)c1nc(C2CCCN2CC(=O)N2CCNC2=O)no1` (stereo unspecified), the Percent Effect was 1.61% in assay [1] and -10.5% in assay [2].

In the case of `CCC(O)CN1CCN(C(=O)c2sccc2OC)CC1` (stereo unspecified), the Percent Effect is 0.995% in assay [1] and -39.9% in assay [2].

For `CN(Cc1cccc(F)c1)S(=O)(=O)N1CCOCC1`, the Percent Effect was -3.02% in assay [1] and 3.45% in assay [2].
